Reference: PubChem BioAssay (NCI)
About 83,000 compounds went through this panel and 20% of them were active in at least one assay; those are over-represented in the sample as a whole.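 Single-dose data. Exposure time 48 hours. Values below 10 considered active.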 Calls of active or inactive are those of the source.

Experiments:
Experiment in all cases: NCI-60 one-dose screen, 48 h (100 = growth as untreated, 0 = no growth, -100 = all killed)
Settings in all cases: 10 µM unless noted
NCI-H23 lung = test system: NCI-H23 lung
NCI-H226 lung = test system: NCI-H226 lung
NCI-H322M lung = test system: NCI-H322M lung
HOP-62 NSCLC = test system: HOP-62 NSCLC
NCI-H522 lung = test system: NCI-H522 lung
A549/ATCC NSCLC = test system: A549/ATCC NSCLC
786-0 renal = test system: 786-0 renal
COLO 205 colon = test system: COLO 205 colon
DU-145 prostate = test system: DU-145 prostate
K-562 leukemia = test system: K-562 leukemia
MDA-MB-231 breast = test system: MDA-MB-231 breast
RXF 393 renal = test system: RXF 393 renal
SF-268 CNS = test system: SF-268 CNS
SF-295 CNS = test system: SF-295 CNS
SF-539 CNS = test system: SF-539 CNS
UACC-257 melanoma = test system: UACC-257 melanoma
HCT-15 colon = test system: HCT-15 colon
MALME-3M melanoma = test system: MALME-3M melanoma
M14 melanoma = test system: M14 melanoma

Measured: growth

C=CCOc1ccc2c(c1)CC[C@@H]1[C@@H]2CC[C@@]2(C)[C@H]1CC[C@]2(C)O
inactive: NCI-H23 lung 92.8% | NCI-H226 lung 104% | NCI-H322M lung 81.2% | HOP-62 NSCLC 109% | NCI-H522 lung 60.3% | A549/ATCC NSCLC 80.3% | 786-0 renal 93.8% | COLO 205 colon 75.6% | DU-145 prostate 121% | MDA-MB-231 breast 64.7% | RXF 393 renal 106% | SF-268 CNS 85.7% | SF-295 CNS 94.8% | SF-539 CNS 76.5% | UACC-257 melanoma 53.9% | HCT-15 colon 65.2%
active: K-562 leukemia 4.02%

ClC1=C(Cl)C(=C2C(Cl)=C(Cl)C(Cl)=C2Cl)C(Cl)=C1Cl
inactive: NCI-H23 lung 97.9% | NCI-H226 lung 101% | NCI-H322M lung 97.7% | HOP-62 NSCLC 90.1% | NCI-H522 lung 79% | A549/ATCC NSCLC 90.2% | 786-0 renal 103% | COLO 205 colon 103% | DU-145 prostate 106% | K-562 leukemia 87.1% | MALME-3M melanoma 106% | MDA-MB-231 breast 110% | RXF 393 renal 106% | SF-268 CNS 102% | SF-295 CNS 99.2% | SF-539 CNS 104% | UACC-257 melanoma 92.3% | M14 melanoma 102% | HCT-15 colon 106%

Cc1cc(C)n(C(=O)c2nn(-c3ccc(Cl)cc3)cc2O)n1
inactive: NCI-H226 lung 44.9% | NCI-H322M lung 37.2% | HOP-62 NSCLC 47.8% | NCI-H522 lung 59.6% | A549/ATCC NSCLC 11.6% | 786-0 renal 95.7% | COLO 205 colon 106% | DU-145 prostate 30% | MALME-3M melanoma 117% | MDA-MB-231 breast 77.4% | RXF 393 renal 39.1% | SF-268 CNS 39.9% | SF-539 CNS 39.1% | UACC-257 melanoma 82.5% | M14 melanoma 45.7% | HCT-15 colon 50.2%
active: NCI-H23 lung 9.42% | K-562 leukemia 6.26% | SF-295 CNS -4.15%

Cc1ccc2c(c1)O/C(=C\c1ccc([N+](=O)[O-])o1)C2=O
active: NCI-H522 lung -66% | 786-0 renal 5.37% | COLO 205 colon -41.8% | DU-145 prostate -1.53% | K-562 leukemia 2.06% | MALME-3M melanoma -10.5% | RXF 393 renal -23.5%
inactive: NCI-H23 lung 56.2% | NCI-H226 lung 78.9% | NCI-H322M lung 68.6% | HOP-62 NSCLC 69.6% | A549/ATCC NSCLC 55.4% | MDA-MB-231 breast 48.4% | SF-268 CNS 29.3% | SF-295 CNS 94.3% | SF-539 CNS 44.5% | UACC-257 melanoma 68.3% | M14 melanoma 55.8%

NC(=O)N/N=C/c1ccc(Br)o1
inactive: NCI-H23 lung 97.7% | NCI-H226 lung 98.8% | NCI-H322M lung 101% | HOP-62 NSCLC 94.2% | NCI-H522 lung 89.7% | A549/ATCC NSCLC 106% | 786-0 renal 105% | COLO 205 colon 98.6% | DU-145 prostate 110% | K-562 leukemia 104% | MALME-3M melanoma 106% | MDA-MB-231 breast 99% | RXF 393 renal 112% | SF-268 CNS 99.6% | SF-295 CNS 103% | SF-539 CNS 101% | UACC-257 melanoma 105% | M14 melanoma 101% | HCT-15 colon 96.1%

Cc1cccc(Cl)c1NC(=O)c1ccc2nc(NC(=O)NC3CC(C)(C)NC(C)(C)C3)sc2c1
active: K-562 leukemia 9.24%
inactive: NCI-H23 lung 91% | NCI-H226 lung 103% | NCI-H322M lung 81.8% | HOP-62 NSCLC 68.3% | NCI-H522 lung 88.6% | 786-0 renal 84.6% | COLO 205 colon 15.3% | DU-145 prostate 103% | MALME-3M melanoma 82.2% | MDA-MB-231 breast 54% | RXF 393 renal 35.8% | SF-268 CNS 70.4% | SF-295 CNS 79.7% | SF-539 CNS 41.8% | M14 melanoma 93.6% | HCT-15 colon 103%

OCc1nnn(-c2ccccc2)c1CO
inactive: NCI-H23 lung 112% | NCI-H226 lung 114% | NCI-H322M lung 118% | HOP-62 NSCLC 110% | NCI-H522 lung 101% | A549/ATCC NSCLC 110% | 786-0 renal 105% | COLO 205 colon 159% | DU-145 prostate 113% | K-562 leukemia 132% | MALME-3M melanoma 122% | MDA-MB-231 breast 107% | RXF 393 renal 104% | SF-268 CNS 105% | SF-295 CNS 115% | SF-539 CNS 116% | UACC-257 melanoma 124% | M14 melanoma 110% | HCT-15 colon 96.7%

Oc1[nH]c2ccc(Cl)cc2c1/C=c1/ccc2c(c1)N=C(c1ccc(C(F)(F)F)cc1)N=2
active: RXF 393 renal 5.23%
inactive: NCI-H23 lung 67.2% | NCI-H226 lung 88.7% | NCI-H322M lung 84.3% | HOP-62 NSCLC 71.5% | NCI-H522 lung 45.7% | A549/ATCC NSCLC 70.5% | 786-0 renal 16.7% | DU-145 prostate 70% | K-562 leukemia 26.9% | MALME-3M melanoma 69.2% | MDA-MB-231 breast 83.4% | SF-295 CNS 40.9% | SF-539 CNS 80.1% | UACC-257 melanoma 66% | M14 melanoma 54.4% | HCT-15 colon 54.1%
